Screens from PubChem BioAssay.
HEK293 tox: kills HEK 293 cells. HEK 293 viability, ATP luminescence (CellTiter-Glo), 48-72 h. actives 6.6% (n = 94,000). Potency, µM (titrated, usually from 115 µM), inactives show at the top dose activity change, negative = cytotoxicity, actives largely listed as inhibitors; also: nearly all actives have a fitted effect of over 60% in size
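HEK 293 cells at 250 cells/well were exposed to compounds by pintool transfer for 48 or 72 hr at 37 degree Celsius, 5% CO2. Viability was read as ATP-coupled luminescence with CellTiter-Glo after 10 min at room temperature.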
FLuc inh: inhibitors of firefly (Photinus pyralis) luciferase; Potency, µM (highest dose often 115 µM), usual class: inhibitors; P08659; AID 1347043; purified P. pyralis luciferase, luminescence, biochemical; actives 2.5% (n = 76,000); also: nearly all actives have a fitted effect of over 65% in size
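Luminescence read by CCD imager after adding enzyme (10nM final) to wells holding compound, titrated in qHTS. Substrates 10uM each D-luciferin and ATP; buffer 50mM Tris acetate pH 7.5, 10mM Mg acetate, Tween-20, BSA.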
3T3 cytotox: cytotoxic compounds in NIH 3T3 cells | actives 4.3% (n = 94,000) | Potency, µM (titrated, usually from 96.7 µM), inactives show at the top dose activity change, negative = cytotoxicity, usual class: inhibitors | NIH 3T3 viability, CellTiter-Glo ATP luminescence, 48-72 h; also: nearly all actives have a fitted effect of over 55% in size
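ATP-dependent luminescence (CellTiter-Glo) served as the viability signal for NIH 3T3 cells treated with compound for 48 or 72 hr at 37 °C.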
hNpr1 antagonist: human Npr1 receptor antagonism. P16066. HEK293 hNpr1 GloSensor cGMP, ANP-stimulated luminescence. Potency, µM (titrated, usually from 46.3 µM), inactives show at the top dose activity change, negative = inhibition, actives largely listed as inhibitors. actives 1.6% (n = 76,000); calls by dose curve; also: nearly all actives have a fitted effect of over 60% in size
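HEK293 cells stably expressing human Npr1 and cGMP GloSensor pGS-40F, loaded 2 h with 2% GloSensor reagent, given compound 30 min at room temperature. Luminescence read before and 20 min after 0.1 nM hNppA.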
GPT2 inhibitor: GPT2 alanine aminotransferase inhibition; Recombinant GPT2, coupled pyruvate oxidase/HRP Amplex Red fluorescence; AID 1671188; actives 0.25% (n = 100,000); Q8TD30; Potency, µM (top dose mostly 57.7 µM), for inactives: at the highest dose activity change, negative = inhibition, most hits filed as inhibitors; also: nearly all actives have a fitted effect of over 60% in size
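Recombinant GPT2 (10ng/uL) with 250uM a-KG and 2mM L-alanine, 30 min at room temperature, in HEPES pH 7.5 buffer. Pyruvate detected by pyruvate oxidase/HRP/Amplex Red fluorescence after 30 min in the dark; AOA (50uM) as positive control.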
Starred values were filed as active, the others as inactive; i = inactive; ? = inconclusive; . = no result shown; ! = not active in a repeat; [ ] = another dose, or the depositor's remark. This is a sample that favours compounds with a hit; in the whole collection about 10% have one here. Unless noted, calls follow the shape of the dose curve; as a rule, active = well fitted curve in the direction sought with a large enough effect; inconclusive = small, poorly fitted or top-dose-only effect, or another doubt; inactive = no such curve, though single readings can be large; an effect the other way counts as inactive or inconclusive. % is scaled to controls: 0 for no effect and ±100 for the full control effect; potency is read from the fitted curve at half-maximal effect.

SMILES | HEK293 tox | FLuc inh | 3T3 cytotox | hNpr1 antagonist | GPT2 inhibitor
COCC(=O)N1CCC2(C1)C(=O)N(CCc1ccccc1)c1ccccc12 (centres undefined) | -23% | i | -17% | 1% | -12%
Cc1cc(C)cc(C(=O)N2CCC(Cc3nc(-c4ccccc4)no3)CC2)c1 | ? | i | ? | ? | -7%
Cn1ncc2c(C(=O)C3CCN(Cc4ccccc4)CC3)cc(-c3ccccc3C(F)(F)F)nc21 | 20µM* | . | 32µM* | . | .
O=C(NCCc1ccccc1)N1CC(Oc2ccccc2-c2nc(-c3ccccc3)no2)C1 | 22µM* | ? | 28µM* | -5% | i
Cc1ccc(OCC(=O)NC2CCN(c3cc(-c4ccccc4)[nH]n3)CC2)cc1 | -18% | i | -31% | -23% | i
O=C(CCc1nc(-c2ccccc2)no1)NC1CCCN(CCCc2ccccc2)C1 (centres undefined) | 45µM* | i | ? | -9% | i
COc1ccc(-c2cn3c(n2)CO[C@@H](CNCc2ccccc2OC)C3)cc1 | ? | ? | ? | 3%[70.6 µM] | -4%[88.5 µM]
O=C(NC1CCCc2c1[nH]c1c(Cl)cccc21)c1ccccn1 (centres undefined) | ? | i | ? | 0% | -15%
CCc1nc2c(c(-c3ccc(O)cc3)n1)CCN(C(=O)NC1CCCC1)CC2 | ? | . | -28% | . | i
O=C(c1cccc(Cl)c1F)N1CCN(Cc2cccc(Nc3nccs3)n2)CC1 | . | . | . | . | 4%
O=S(=O)(c1ccc(F)cc1)N1CCc2nnc(C3CC3)n2CC1 | -12% | . | -26% | . | i
O=C(O)CCn1ncc2cc(OCC3CCN(C(=O)C4CC4)CC3)ccc21 | i | ? | ? | 8%[70.6 µM] | 4%[88.5 µM]
N[C@@H]1CC[C@H](C(=O)N2CCC(Oc3cccc(C(F)(F)F)c3)CC2)C1 | 45µM* | i | ? | 3% | -1%
Cc1ccc(-c2nc(C(=O)NCc3cccc(Br)c3)no2)cc1 | ? | ? | ? | -4% | i
Cc1ccc(-c2ccccc2CN2CCN(C(=O)c3ccc(F)cc3)CC2)cc1Cl | ? | . | ? | . | -12%
CS(=O)(=O)c1ccc(-c2cnc([C@@H]3COCCN3Cc3ccc(Cl)cc3)[nH]2)cc1 | 79µM* | i | ? | -15%[70.6 µM] | 4%[88.5 µM]
CC1(C)[C@H](Cc2cc(CO)on2)C[C@@H]1NC(=O)c1cccnc1 | 2%[172 µM] | i | -1%[174 µM] | 5%[70.6 µM] | i
COc1ccc(CNC(=O)CC2CCCCN(C)C2=O)cc1 (centres undefined) | -7% | . | -20% | . | -5%
COc1ccc(CCC(=O)N2CCC3(CC2)CC(CC(=O)N2CCOCC2)CCO3)cc1 (centres undefined) | i | . | -11% | . | i
COc1ccc(CNC(=O)N2CC(n3cc(C(=O)NCC4CC4)nn3)C2)cc1 | 4% | . | -3% | . | i
COc1cccc(-c2cn3cc(C(=O)NCC4CCCCC4)nc3s2)c1 | 22µM* | . | ? | . | -7%
CC(=O)Nc1cccc(-c2ccnc(-c3nnc(C)n3Cc3ccccc3)c2)c1 | ? | 50µM* | ? | -18%[70.6 µM] | -6%[88.5 µM]
O=C(NCCc1ccccn1)C1CN(C2CCCC2)C(=O)N1 (centres undefined) | -1%[172 µM] | . | -16%[138 µM] | . | -1%[88.5 µM]
COCCCn1c(=O)c(C(=O)N2CCN(C(=O)OC)CC2)nc2cccnc21 | i | . | -16% | . | i
O=C(C1CCCCN1Cc1ccc(-c2cccs2)cc1)N1CCC(Cc2ccccc2)CC1 (centres undefined) | ? | . | ? | . | i
SMILES | HEK293 tox | FLuc inh | 3T3 cytotox | hNpr1 antagonist | GPT2 inhibitor
O=C(NCCc1cccs1)c1cccc2c1CCN2C(=O)Nc1ccccc1 | ? | 16µM* | ? | -20% | i
COC1CN(c2cccc(F)c2)C12CCN(C(=O)c1ccc3ncccc3c1)CC2 (centres undefined) | ? | . | -21% | . | 4%
COc1ccc(CNC(=O)C2CCN(C(=O)c3nnn4c3COC(c3ccc(C)cc3)C4)CC2)cc1 (centres undefined) | 1% | i | i | 4% | i
CC(C)NC(=O)N1CCC2(CC1)CC(N(Cc1ccc(F)cc1)C1CC1)CCO2 (centres undefined) | -15% | i | -12% | -19% | i
O=C(NC1CCN(Cc2cccc(-c3cccs3)c2)CC1)c1ccc(C(F)(F)F)cc1 | ? | . | ? | . | i
Cc1ccc(CN2Cc3[nH]cnc3C[C@H]2C(=O)N2CCC(Cc3ccccc3)CC2)cc1 | ? | i | 71µM* | -14%[70.6 µM] | 2%[88.5 µM]
O=C(Cc1ccc(Cl)cc1)N1CCC(c2n[nH]c(=O)n2-c2ccccc2)CC1 | -2% | i | 32µM* | 10% | 0%
Cc1cc(=O)n(CC(=O)Nc2ccc(Br)cc2F)c(N2CCC(C)CC2)n1 | ? | i | 16µM* | -9% | 0%
COCCN1Cc2ccc(Nc3cccnc3)nc2C(C)(C(=O)Nc2ccccc2C)C1 (centres undefined) | ? | 63µM* | ? | -8%[70.6 µM] | 4%[88.5 µM]
CCc1ccc(CNC(=O)c2ccc3c(c2)N(CC)C2CCCCN2C3=O)cc1 (centres undefined) | ? | i | ? | 0% | i
CCN1c2cc(C(=O)Nc3cccc(OC(F)(F)F)c3)ccc2C(=O)N2CCCCC21 (centres undefined) | 25µM* | i | ? | -10% | i
COc1ccc(-c2cn3c(n2)CO[C@@H](CNCc2ccc(OC(F)(F)F)cc2)C3)cc1 | 45µM* | ? | ? | ? | 2%[88.5 µM]
CCNc1ncnc2sc3c(c12)CCN(S(=O)(=O)c1ccccc1)C3 | 0% | i | -23% | 3% | i
COc1ccccc1-c1cccc(CN2CCC(NC(=O)Cc3ccc(C(F)(F)F)cc3)CC2)c1 | 11µM* | . | 11µM* | . | 2%
Cc1ccc(C2Cn3nnc(C(=O)N4CCN(C(=O)c5cccs5)CC4)c3CO2)cc1 (centres undefined) | -29% | i | ? | -26% | i
O=C1NCCCCCN(C(=O)CC2CCCCC2)[C@@H]2C[C@@H](C(=O)N3CCc4ccccc4C3)C[C@H]12 | ? | i | ? | -18% | 5%
CN1CCN(C(=O)c2ccc3nnc(-c4ccc(OC(F)(F)F)cc4)n3c2)CC1 | 0% | . | -11% | . | i
O=C(NCc1ccccc1)c1ccccc1OC1CN(Cc2cccc(F)c2F)C1 | ? | . | 20µM* | . | 0%
CC(C)OC(C)C(=O)N1CCc2onc(-c3ccc(C(F)(F)F)cc3)c2C1 (centres undefined) | 28µM* | i | ? | -28% | 0%[11.5 µM]
COc1cccc(-c2cccc(CN3CCCC3C(=O)NC3CC3)c2)c1 (centres undefined) | 45µM* | . | ? | . | .
Cc1ccc(Nc2ccnc(N3CCCC(C(=O)NCC4CC4)C3)n2)cc1 (centres undefined) | 35µM* | . | 35µM* | . | i
COc1ccc(C(=O)N2CC(Oc3ccc(F)cc3C)C2)cc1 | ? | i | ? | -3%[70.6 µM] | -12%[88.5 µM]
CNC(=O)N1CCC(C2CCN(Cc3ccccc3C#N)C2)CC1 (centres undefined) | ? | i | -10% | 1% | i
